This test in a line: NCI Yeast Anticancer Drug Screen. Data for the mlh1 rad18 strain (AID 175). The conditions noted are these: S. cerevisiae mlh1 rad18 strain growth inhibition, stronger effect = higher value. The protocol:
Growth inhibition of yeast strains with defined genetic alterations is measured as a screen for potential anti-cancer activity. Selected strains with alterations in DNA damage repair or cell cycle control were exposed to compounds and growth inhibition was measured relative to vehicle treated controls. The strain used in this assay is mlh1 rad18

Where [1] appears, read: at 5.0 µM (retest, dose inferred, filed as 0.5).
[2] abbreviates: at 50.0 µM (retest, dose inferred, filed as 5.0).

Several values for one entry are separate records, joined by “and”; a condition that tells them apart may be missing. Equal entries are not always repeated. The panel holds about 79,000 compounds, 15% with a hit somewhere; the sample as a whole holds those more often. Values without a mark were called inactive. Activity calls are given as the source filed them. Rule as the data show it: active = growth inhibition above about 70%; inactive = the rest.

Turning to `COc1nc(N)c(N=CC(OC(C)=O)C(OC(C)=O)C(COC(C)=O)OC(C)=O)c(=O)n1C` (stereo unspecified), the growth inhibition is -3% and -20% and -25% under setting [1]; 0% and -18% and -21% under setting [2].

Turning to `BrC/C=C/C[P+](c1ccccc1)(c1ccccc1)c1ccccc1`, the growth inhibition was 43% under setting [1], 43% under setting [2] and 87.7% (active) (at 50.0 µM).

On to `CCC1SC(=S)N(c2ccc(Cl)cc2)C1=O` (stereo unspecified), for which the growth inhibition reads like this: under setting [1], 0%; under setting [2], 71% (active); (at 50.0 µM) 65%.

Consider `CC(O)CN1C(=O)c2cccc3cc([N+](=O)[O-])cc(c23)C1=O` (stereo unspecified), for which the growth inhibition runs as follows: under setting [1], 25%; under setting [2], 73% (active); (at 50.0 µM) 83.3% (active).

Regarding `O=C1C(C(O)(C(F)(F)F)C(F)(F)F)CCC1C(O)(C(F)(F)F)C(F)(F)F` (stereo unspecified), the growth inhibition reads like this: under setting [1], 2%; under setting [2], 49%; (at 50.0 µM) 69.5%.

For the compound `CCN(CC)CCSc1c2ccccc2nc2cc(NCC(=O)Nc3ccccc3-c3ccccc3NC(=O)CNc3ccc4c(SCCN(CC)CC)c5ccccc5nc4c3)ccc12`, the growth inhibition under setting [1] is 42%, the growth inhibition under setting [2] is 98% (active) and the growth inhibition (at 50.0 µM) is 89% (active).

Consider `O=S(=O)(CCC[C@H]1[C@@H](CCOCc2ccccc2)C2CCCN1O2)c1ccccc1` (stereo partly specified), for which the growth inhibition was -14% under setting [1], -2% under setting [2] and 0.4% (at 50.0 µM).

As to `COc1cc(C(C)C(C(=O)O)C(=O)C(=O)O)cc(OC)c1OC` (stereo unspecified), the growth inhibition is -3% under setting [1], 41% under setting [2] and 44.9% (at 50.0 µM).

In the case of `O=c1c(Br)cc2c(-c3ccccc3)c3cc(Br)c(O)c(Br)c3oc-2c1Br`, the growth inhibition reads like this: under setting [1], 67%; under setting [2], 58%; (at 50.0 µM) 83.4% (active).

Turning to `O=[N+]([O-])C(=C(NCc1ccccc1)NCc1ccccc1)C(Cl)=C(Cl)Cl`, the growth inhibition under setting [1] is 12%, the growth inhibition under setting [2] was 83% (active) and the growth inhibition (at 50.0 µM) is 81.5% (active).

Regarding `[O-]c1c2cc(-[n+]3c(-c4ccccc4)cc(-c4ccccc4)cc3-c3ccccc3)cc1COCCOCCOCCOCCOC2`, the growth inhibition under setting [1] was 0%, the growth inhibition under setting [2] was 70% (active) and the growth inhibition (at 50.0 µM) was 72.2% (active).

Turning to `O=c1[nH]c(=O)n(CCCO)cc1F`, the growth inhibition runs as follows: under setting [1], 47%; under setting [2], 45%; (at 50.0 µM) -41.3%.

On to `Cc1ccc(SSc2ccc(C)cc2[N+](=O)[O-])c([N+](=O)[O-])c1`, for which the growth inhibition is, setting by setting: under setting [1], 35%; under setting [2], 80% (active); (at 50.0 µM) 44.7%.

Consider `CC(C)(C)[Si](C)(C)OCC1OC(n2cnc3c(N)ncnc32)C2OC(=S)OC12` (stereo unspecified), for which the growth inhibition reads like this: under setting [1], 7%; under setting [2], 22%; (at 50.0 µM) 48.1%.
